The entries come from a sample that favours hits as a whole.
ST2 inh: inhibitors of human ST2 (IL1RL1) binding to IL-33, primary screen, biochemical, AlphaLISA; actives 2.3% (n = 78,000); AlphaLISA ST2-Fc/biotin-IL-33 interaction, 1 h; AID 1259354, 2018; inhibition, % for hits at 17 µM; in the data active means inhibition above about 30%
Target sequence (Q01638 whole entry, looked up): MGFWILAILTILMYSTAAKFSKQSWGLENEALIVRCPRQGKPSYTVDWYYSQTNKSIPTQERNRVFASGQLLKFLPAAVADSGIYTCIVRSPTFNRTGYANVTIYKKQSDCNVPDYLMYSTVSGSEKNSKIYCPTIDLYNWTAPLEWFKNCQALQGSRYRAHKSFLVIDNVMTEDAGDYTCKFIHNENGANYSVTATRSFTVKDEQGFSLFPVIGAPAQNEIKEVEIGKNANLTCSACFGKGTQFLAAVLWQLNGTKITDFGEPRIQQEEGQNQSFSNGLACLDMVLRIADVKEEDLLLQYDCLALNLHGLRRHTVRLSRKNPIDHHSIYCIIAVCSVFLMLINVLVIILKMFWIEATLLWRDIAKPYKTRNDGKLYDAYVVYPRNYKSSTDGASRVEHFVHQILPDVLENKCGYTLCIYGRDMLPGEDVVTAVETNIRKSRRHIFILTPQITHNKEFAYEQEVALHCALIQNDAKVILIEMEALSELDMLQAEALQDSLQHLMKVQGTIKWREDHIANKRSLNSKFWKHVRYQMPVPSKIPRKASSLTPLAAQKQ
Hits are given with their value; - = inactive.

SMILES	ST2 inh
COc1ccc(N(C(=O)c2cccs2)C2C=CS(=O)(=O)C2)c(OC)c1 (stereo not drawn)	-
CCOc1cccc(N2C(=O)CC(N3CCN(Cc4ccc5c(c4)OCO5)CC3)C2=O)c1 (stereo not drawn)	-
Cn1cnnc1CC1CCN(Cc2nn(C)c3cccc(Cl)c23)CC1	-
COc1ccc(S(=O)(=O)Nc2cccc(Cl)c2C)cc1OC	-
CN1CCN(S(=O)(=O)c2ccc([N+](=O)[O-])cc2)CC1	-
CCN(CC)CCCNC(=O)CN1C(=O)/C(=C\c2ccc(Cl)cc2)Sc2ccccc21	-
COc1ccc2cc3cc(C(=O)Nc4ccc(F)cc4F)sc3nc2c1	35%
O=C(O)c1cc2n(n1)CCN(Cc1cn[nH]c1C1CCCCC1)C2	-
Cc1cc[n+](C2C(c3ccc(Br)cc3)C(C#N)=C([S-])NC2(O)C2CC2)cc1 (stereo not drawn)	55%
O=C(c1ccc(NC2=NC3CS(=O)(=O)CC3S2)cc1)N1CCCCC1 (stereo not drawn)	-
CC(=O)N1N=C(c2ccc(Cl)cc2)OC1(C)C	-
COc1cc(NC(=O)/C=C/c2ccc(Cl)cc2)ccc1NC(=O)c1ccco1	-
Cc1nn(-c2ccccc2)c2c1C(c1ccc(OC(C)C)cc1)C(C#N)=C(N)O2 (stereo not drawn)	-
O=[N+]([O-])c1ccc(N=Cc2cc(Br)cc(I)c2O)cc1	-
NS(=O)(=O)c1ccc(NC(=O)c2ccccc2)cc1	-
COCC(=O)N1CCCN(CC2=Cc3cccc(OC)c3OC2)CC1	-
CN(CC1CCCO1)c1nc(-c2ccc([N+](=O)[O-])cc2)cs1 (stereo not drawn)	54.0%
CC1CN(C(=O)Cn2cc([N+](=O)[O-])cn2)CC(C)O1 (stereo not drawn)	-
Cc1ccc(-c2nnc(-c3ccc(Cl)cc3)o2)cc1	-
CN(Cc1cn(C)nc1-c1cccc(Cl)c1)CC1Cc2ccccc2O1 (stereo not drawn)	-
O=C1C(=O)N(CCc2ccccc2)C(c2ccc(Cl)cc2)C1=C(O)c1ccccc1 (stereo not drawn)	-
OC1(C#CCOc2ccccc2)CCCCC1	-
COC1(C#CC(=O)c2ccc([N+](=O)[O-])cc2)CCCCC1	61%
COc1cccc(NC(=O)N[C@H]2C[C@@H](c3nc(-c4ccccc4)no3)N(C)C2)c1	-
COc1ccc(-n2c(SCC(=O)C(C)(C)C)nc3ccccc3c2=O)cc1	-
SMILES	ST2 inh
CC(C)C(Cn1ccnc1)NC(=O)c1ccccc1N1CCOCC1 (stereo not drawn)	-
COc1ccc(F)c(F)c1CN1CCCC(OCc2ccccn2)C1 (stereo not drawn)	-
CN1C[C@@H](NS(=O)(=O)c2ccc(Cl)cc2)C[C@H]1c1nc(-c2ccccc2)no1	-
O=C(C1CCCN(C2CCN(S(=O)(=O)c3cccs3)CC2)C1)N1CCCC1 (stereo not drawn)	-
O=C(CN1N=NC2C(=O)N(c3ccccc3)C(=O)C21)Nc1ccc(Cl)cc1 (stereo not drawn)	-
COc1ccc(-c2noc([C@@H]3C[C@H](NS(=O)(=O)c4cccs4)CN3C)n2)cc1	41%
Brc1ccc(C2=CSC3=NCCN23)cc1	-
O=C1OC(Nc2ccc(Cl)cc2Cl)c2ccccc21 (stereo not drawn)	-
CCCCn1cnc2cc(NCc3ccccc3O)ccc21	-
Cc1ccc(S(=O)(=O)NC2=NCN(c3ccc(Cl)cc3)CN2)cc1[N+](=O)[O-]	-
C=CCN1C(=Nc2cccnc2)SCC1(O)c1ccc(C)cc1 (stereo not drawn)	59.0%
CN1CCCNC(=O)C12CCN(C(=O)C(=O)Nc1cccc(F)c1)CC2	-
Nc1ccc(Cl)c2c1C(=O)c1ccccc1C2=O	42.0%
CCN(CC)C(=O)Cn1cnc2sc(C(=O)NCc3ccco3)c(C)c2c1=O	-
C/C(Cl)=C\CN1C(=O)C(=O)c2cccc(C)c21	54%
CN1C[C@@H](NC(=O)NC2CCCCC2)C[C@H]1c1nc(-c2ccccc2)no1	82%
CC(=O)OCCn1nc(-c2ccccc2)c2ccccc2c1=O	-
CC(=O)NC(=O)c1cc2cc(Cl)cc(Cl)c2oc1=Nc1cccc(C#N)c1	-
NC(=O)c1ccc(C(=O)c2ccc([N+](=O)[O-])cc2)cc1	-
CCCc1ccc(OCc2nnc(N)s2)cc1	-
CCCCNC(=O)CN1C(=O)/C(=C/c2ccccc2F)Sc2ccccc21	-
COc1cc(C2Nc3ccccc3NC3=C2C(=O)CCC3)ccc1O (stereo not drawn)	-
COc1ccc(OCCOc2ccc(OC)cc2)cc1	-
COc1ccc(CCNC(=O)CCS(=O)(=O)c2ccc(Br)s2)cc1OC	-
O=C(Cn1c2ccccc2c(=O)c2ccccc21)Nc1ccccc1F	-
SMILES	ST2 inh
CCOc1ccc2nc(Nc3nc4c(c(=O)[nH]3)CCC4)nc(C)c2c1	31%
CC(NC(=O)c1cnn2c1CCCC2)c1nc(-c2cccnc2)no1 (stereo not drawn)	-
CC(=O)NC(=O)c1cc2cc(Br)ccc2oc1=Nc1cccc(F)c1	-
CC12CC(NC(=O)N1c1cccc(Cl)c1)c1cc(Br)ccc1O2 (stereo not drawn)	-
CCc1nnc(NC(=O)CSc2nc(-c3cccs3)cc(C(F)(F)F)c2C#N)s1	-
CC(C)CN(CC(C)C)S(=O)(=O)c1ccc2c(c1)CCN2C(=O)C1CC1	-
[N-]=C=C1C(=O)N(CCc2ccccc2)C(=O)[C@H]([n+]2ccccc2)[C@H]1c1ccc(Cl)cc1	34%
CCCNC(=O)C1(O)c2cc(Br)ccc2NC(=O)N1c1ccc(OCC)cc1 (stereo not drawn)	-
NS(=O)(=O)c1ccc(NC(=O)c2ccc(-c3ccccc3)cc2)cc1	30.0%
Cc1ccc(C)c(C(=O)c2ccccc2C(=O)O)c1	-
COc1cc(/C=C2\C(=O)Nc3ccc(Br)cc32)cc(Br)c1O	-
CN1CCN(C(=O)C(c2ccccc2)c2ccccc2)CC1	-
Cc1cc(/C=C2\NC(=O)N(Cc3ccc(Cl)cc3)C2=O)c(C)n1-c1ccc(C#N)cc1	-
COc1cc(OC)cc(N2C(=O)CC(Sc3ncn[nH]3)C2=O)c1 (stereo not drawn)	-
CCCCOc1ccc(CNC(=O)CN2C(=O)c3cccnc3Sc3ccccc32)cc1	-
Cc1ccc(NC(=O)NC[C@H]2O[C@@H](CC(=O)NC(C)C)[C@H](O)[C@@H]2O)cc1	-
Cc1cc(C)n(C)c(=O)c1C(=O)NCc1cc(CC(C)C)on1	-
COc1cccc(NC(=O)/C(C#N)=C\c2cn(Cc3cccc(C)c3)c3ccccc23)c1	33%
COc1ccc(-n2c(=O)[nH]cc(C(=O)Nc3ccc(F)c(F)c3)c2=O)cc1	-
CCC(C)N(Cc1ccncc1)C(=O)CCSC (stereo not drawn)	-
COCCNC(=O)CN1CCN(Cc2ccc(F)cc2Cl)C1=O	-
O=C(CSc1nc2c(c(=O)n1-c1ccc(Cl)cc1)SCC2)N1CCCc2ccccc21	-
CCCCOc1ccc(C2=N/C(=C\c3ccc([N+](=O)[O-])cc3)C(=O)O2)cc1	-
O=C(Nn1cnnc1)c1ccccc1Cl	56%
COc1ccc(N2COc3ccc(Cl)cc3C2)cc1	37%
CC1CCC(NC(=O)c2cc(=O)[nH]c3ccc(S(=O)(=O)N4CCCCCC4)cc23)CC1 (stereo not drawn)	-
COc1ccc(N2C(=O)NC(=O)/C(=C/c3cc(Br)c(O)c([N+](=O)[O-])c3)C2=O)cc1	-

Screens: PubChem BioAssay, Paczesny and Yang Labs, IUPUI and University of Michigan
